Drawing on PubChem BioAssay (NCI), this text covers growth for 8 compounds.

Some test systems named below: SR leukemia; RPMI-8226 leukemia; OVCAR-8 ovarian; OVCAR-5 ovarian; OVCAR-4 ovarian; SK-OV-3 ovarian; IGROV1 ovarian; OVCAR-3 ovarian; HS 578T breast; NCI/ADR-RES ovarian; T-47D breast; BT-549 breast; MDA-MB-435 melanoma; SW-620 colon; MCF7 breast; HCT-116 colon; HCC-2998 colon; KM12 colon.
Holding throughout (assay): NCI-60 one-dose screen, 48 h (100 = growth as untreated, 0 = no growth, -100 = all killed)
Holding throughout (conditions): 10 µM unless noted

Compounds without any hit were thinned out: in the full panel of roughly 83,000, 20% have a hit.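 Plates (96-well) were seeded with cells, treated with compound at one concentration, and incubated for 48 hours before percent growth was determined.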 A number with no mark means an inactive call. Activity calls are given as the source filed them. The calls were made as follows: active = growth percent below 10; inactive = the rest.

For `CC(C)OC1OC(OC(C)C)C(OC(C)C)OC1OC(C)C` (stereo not drawn), the growth with SR leukemia was 100%; with RPMI-8226 leukemia, 94.5%; in the assay with OVCAR-8 ovarian, 94.4%; in the assay on OVCAR-5 ovarian it was 102%; in the assay with OVCAR-4 ovarian, 88.9%; with SK-OV-3 ovarian, 113%. Further, the growth was 93.9% in the assay with IGROV1 ovarian; 99.5% in the assay with OVCAR-3 ovarian; 101% in the assay with HS 578T breast; 105% in the assay on NCI/ADR-RES ovarian; 115% in the assay on T-47D breast; 102% in the assay with BT-549 breast. Also, the growth in the assay on MDA-MB-435 melanoma is 110%; with SW-620 colon it was 96.2%; with MCF7 breast, 103%; with HCT-116 colon, 88.5%; in the assay on HCC-2998 colon it was 121%; in the assay with KM12 colon, 95.2%.
On to `O=C1NN(C(=O)c2ccccc2)C(c2ccc(Cl)c(Cl)c2)=C/C1=C\c1ccccc1[N+](=O)[O-]`, for which the growth is 6.01% [6.75 µM] (active) with SR leukemia; 2.27% [6.75 µM] (active) in the assay with RPMI-8226 leukemia; 30.3% [6.75 µM] with OVCAR-8 ovarian; -18.6% [6.75 µM] (active) in the assay on OVCAR-5 ovarian; 12.2% [6.75 µM] in the assay with OVCAR-4 ovarian; 37.1% [6.75 µM] with SK-OV-3 ovarian. The growth with IGROV1 ovarian was 19.3% [6.75 µM]; in the assay with OVCAR-3 ovarian it was 15.9% [6.75 µM]; with HS 578T breast, 30.8% [6.75 µM]; in the assay on NCI/ADR-RES ovarian it was 17.7% [6.75 µM]; with T-47D breast, 27.6% [6.75 µM]; with BT-549 breast, -7.17% [6.75 µM] (active). Moreover, the growth in the assay on MDA-MB-435 melanoma was 58.5% [6.75 µM]; with SW-620 colon it was 13.7% [6.75 µM]; in the assay on MCF7 breast it was 8.91% [6.75 µM] (active); in the assay with HCT-116 colon it was 5.02% [6.75 µM] (active); with HCC-2998 colon, -20.5% [6.75 µM] (active); in the assay on KM12 colon it was 4.6% [6.75 µM] (active).
Take `CC(=O)Oc1ccccc1C(=O)Nc1ncc([N+](=O)[O-])s1`: the growth was 13.1% with SR leukemia; 7.09% (active) in the assay with RPMI-8226 leukemia; 51.3% in the assay on OVCAR-8 ovarian; 63.3% in the assay on OVCAR-5 ovarian; 55.2% in the assay on OVCAR-4 ovarian; 85.5% in the assay on SK-OV-3 ovarian. For the same compound, the growth is 26.2% with IGROV1 ovarian; 5.56% (active) with OVCAR-3 ovarian; 15.6% in the assay with HS 578T breast; 20.6% in the assay on NCI/ADR-RES ovarian; 61.7% with T-47D breast; -29.4% (active) with BT-549 breast. Further, the growth with MDA-MB-435 melanoma was 24.2%; in the assay with SW-620 colon, 26.7%; in the assay with MCF7 breast, 49.7%; in the assay on HCT-116 colon, 3.62% (active); in the assay on HCC-2998 colon, 23.3%; in the assay with KM12 colon it was 24.7%.
Take `O=C1c2cccc3cccc(c23)C(=O)N1CCCCCCCCCCN1C(=O)c2cccc3cccc(c23)C1=O`: the growth was 96.8% with SR leukemia; 108% in the assay on RPMI-8226 leukemia; 104% in the assay with OVCAR-8 ovarian; 106% in the assay with OVCAR-5 ovarian; 95% in the assay with OVCAR-4 ovarian; 105% with SK-OV-3 ovarian. In addition, the growth with IGROV1 ovarian is 110%; in the assay on OVCAR-3 ovarian it was 109%; in the assay on HS 578T breast, 99.1%; in the assay with NCI/ADR-RES ovarian, 110%; in the assay with T-47D breast, 97.7%; in the assay with BT-549 breast, 114%. Besides, the growth was 104% in the assay on MDA-MB-435 melanoma; 104% with SW-620 colon; 86.9% with MCF7 breast; 117% in the assay with HCT-116 colon; 112% in the assay with HCC-2998 colon; 109% in the assay with KM12 colon.
For the compound `Cc1ccsc1C(=O)CC(=O)C(F)(F)C(F)(F)C(F)(F)F`, the growth with SR leukemia is 108%; with RPMI-8226 leukemia, 101%; in the assay with OVCAR-8 ovarian, 102%; in the assay with OVCAR-5 ovarian, 97.4%; in the assay on OVCAR-4 ovarian it was 98.6%; in the assay on SK-OV-3 ovarian it was 103%. Besides, the growth in the assay on IGROV1 ovarian is 114%; in the assay with OVCAR-3 ovarian, 110%; in the assay with HS 578T breast it was 110%; in the assay on NCI/ADR-RES ovarian, 107%; in the assay on T-47D breast, 101%; in the assay on BT-549 breast, 125%. Also, the growth was 105% with MDA-MB-435 melanoma; 103% with SW-620 colon; 96.6% in the assay on MCF7 breast; 109% with HCT-116 colon; 111% in the assay with HCC-2998 colon; 107% in the assay with KM12 colon.
On to `CCCCCCCCCCCCNC(=O)N[C@H](C(=O)N[C@H]1/C=C/OCCNC(=O)/C=C/[C@H](C(C)C)NC1=O)C(C)C`, for which the growth with SR leukemia was 29%; in the assay with RPMI-8226 leukemia, 60.3%; in the assay with OVCAR-8 ovarian, 96%; with OVCAR-5 ovarian it was 36.1%; in the assay on OVCAR-4 ovarian, 50.8%; with SK-OV-3 ovarian, 106%. The growth in the assay on IGROV1 ovarian is 45.2%; with OVCAR-3 ovarian, 24.1%; in the assay on HS 578T breast it was 74.2%; in the assay on NCI/ADR-RES ovarian, 101%; with T-47D breast, 47.6%; with BT-549 breast, -7.12% (active). The growth in the assay with MDA-MB-435 melanoma is 28.3%; with SW-620 colon it was 48.1%; in the assay with MCF7 breast, 32.4%; in the assay on HCT-116 colon, 25.5%; with HCC-2998 colon, 90.4%; in the assay with KM12 colon, 71.5%.
In the case of `CS(=O)(=O)c1ccc(C(=O)N/N=C/c2ccccc2O)cc1`, the growth is 20.4% in the assay on SR leukemia; 48.7% with RPMI-8226 leukemia; 27.9% in the assay with OVCAR-8 ovarian; 64.7% with OVCAR-5 ovarian; 43.6% in the assay on OVCAR-4 ovarian; 39.9% with SK-OV-3 ovarian. Further, the growth in the assay with IGROV1 ovarian is 41%; in the assay with OVCAR-3 ovarian, 22.8%; in the assay on HS 578T breast it was 81.5%; in the assay with NCI/ADR-RES ovarian, 29.9%; in the assay on T-47D breast it was 52.4%; with BT-549 breast, 53%. For the same compound, the growth was 59.7% in the assay on MDA-MB-435 melanoma; 43.3% with SW-620 colon; 22.5% in the assay on MCF7 breast; 29.1% in the assay on HCT-116 colon; 47.3% in the assay on HCC-2998 colon; 34.1% in the assay on KM12 colon.
Turning to `COc1ccc(C(=O)OC2C(OC3C(O)COC(O[C@H]4C[C@H]5[C@@H]6CC=C7C[C@@H](O)CC[C@]7(C)[C@H]6CC[C@]5(C)[C@H]4[C@H](C)C(=O)CCC(C)C)C3OC(C)=O)OCC(O)C2O)cc1` (stereo partly drawn), the growth with SR leukemia is -8.55% (active); in the assay with RPMI-8226 leukemia, -29.1% (active); in the assay with OVCAR-8 ovarian, 19.3%; in the assay with OVCAR-5 ovarian, 21.6%; with OVCAR-4 ovarian, 52.1%; with SK-OV-3 ovarian, -44.1% (active). The growth in the assay on IGROV1 ovarian was 28.3%; in the assay with OVCAR-3 ovarian, 53.4%; in the assay on HS 578T breast, -29.3% (active); in the assay with NCI/ADR-RES ovarian, 60.1%; with T-47D breast it was 2.99% (active); in the assay with BT-549 breast, -8.64% (active). Besides, the growth was -47.4% (active) in the assay on MDA-MB-435 melanoma; -57.3% (active) in the assay on SW-620 colon; -30.8% (active) with MCF7 breast; 1.33% (active) in the assay with HCT-116 colon; 52.9% in the assay on HCC-2998 colon.
